About 83,000 compounds went through this panel and 20% of them were active in at least one assay; those are over-represented in the sample as a whole.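 96-well plates, one dose, 48 hours. Percent growth reported; active if below 10.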 Values without a mark were called inactive. Calls of active or inactive are those of the source.
Legend:
Assay in all cases: NCI-60 one-dose screen, 48 h (100 = growth as untreated, 0 = no growth, -100 = all killed)
NCI-H226 lung = details: 10 µM
NCI-H322M lung = details: 10 µM
HOP-62 NSCLC = details: 10 µM
NCI-H460 lung = details: 10 µM
NCI-H522 lung = details: 10 µM
A549/ATCC NSCLC = details: 10 µM
COLO 205 colon = details: 10 µM
DU-145 prostate = details: 10 µM
SF-268 CNS = details: 10 µM
SF-295 CNS = details: 10 µM
SF-539 CNS = details: 10 µM
UACC-257 melanoma = details: 10 µM
HT29 colon = details: 10 µM
SNB-75 CNS = details: 10 µM
U251 CNS = details: 10 µM
PC-3 prostate = details: 10 µM
SK-MEL-5 melanoma = details: 10 µM
UACC-62 melanoma = details: 10 µM
SK-MEL-2 melanoma = details: 10 µM
HL-60(TB) leukemia = details: 10 µM unless noted

C[C@H]1[C@@H](CC(=O)N[C@@H](Cc2coc3ccccc23)B(O)O)O[C@@H]2OC3(C)CC[C@H]4[C@H](C)CC[C@@H]1[C@@]24OO3
growth (NCI-H226 lung): -28.1% (active)
growth (NCI-H322M lung): 19.6%
growth (HOP-62 NSCLC): -17.3% (active)
growth (NCI-H460 lung): -28.2% (active)
growth (NCI-H522 lung): -74.5% (active)
growth (A549/ATCC NSCLC): 19.1%
growth (COLO 205 colon): -49.2% (active)
growth (DU-145 prostate): 21.6%
growth (SF-268 CNS): 20.4%
growth (SF-295 CNS): -88.8% (active)
growth (SF-539 CNS): -96.4% (active)
growth (UACC-257 melanoma): -41% (active)
growth (HT29 colon): -57.6% (active)
growth (SNB-75 CNS): -19.3% (active)
growth (U251 CNS): -14.3% (active)
growth (PC-3 prostate): -25.6% (active)
growth (SK-MEL-5 melanoma): -97.2% (active)
growth (UACC-62 melanoma): -90.8% (active)
growth (SK-MEL-2 melanoma): -53.6% (active)
growth (HL-60(TB) leukemia): -4.67% (active)

CC[C@]12C=CCN3CC[C@@]4(c5ccc(OC)cc5N(C)[C@H]4[C@@](O)(C(=O)OC)[C@@H]1OC(=O)CCC[P+](C1CCCCC1)(C1CCCCC1)C1CCCCC1)[C@@H]32
growth (NCI-H226 lung): -20% (active)
growth (NCI-H322M lung): 24.5%
growth (HOP-62 NSCLC): 4.26% (active)
growth (NCI-H460 lung): 4.64% (active)
growth (NCI-H522 lung): -82.2% (active)
growth (A549/ATCC NSCLC): 14.1%
growth (COLO 205 colon): -63.6% (active)
growth (DU-145 prostate): 15.7%
growth (SF-268 CNS): -54.1% (active)
growth (SF-295 CNS): -13.5% (active)
growth (SF-539 CNS): -86.5% (active)
growth (UACC-257 melanoma): -80.9% (active)
growth (HT29 colon): -56.7% (active)
growth (SNB-75 CNS): -61.4% (active)
growth (U251 CNS): -82.5% (active)
growth (PC-3 prostate): -12% (active)
growth (SK-MEL-5 melanoma): -98.4% (active)
growth (UACC-62 melanoma): -97.3% (active)
growth (SK-MEL-2 melanoma): -84.9% (active)
growth (HL-60(TB) leukemia): -37.1% (active)

C[C@H]1[C@H](OC(=O)CCC(=O)N(CCCc2cn(-c3ccc([N+](=O)[O-])cc3)nn2)CCNc2ccnc3cc(Cl)ccc23)O[C@@H]2OC3(C)CC[C@H]4[C@H](C)CC[C@@H]1[C@@]24OO3
growth (NCI-H226 lung): 61.6%
growth (NCI-H322M lung): 81.5%
growth (HOP-62 NSCLC): 69.4%
growth (NCI-H460 lung): 53.5%
growth (NCI-H522 lung): 5.13% (active)
growth (A549/ATCC NSCLC): 52.6%
growth (COLO 205 colon): 20.1%
growth (DU-145 prostate): 53.8%
growth (SF-268 CNS): 59.5%
growth (SF-295 CNS): 46.1%
growth (SF-539 CNS): 38.1%
growth (UACC-257 melanoma): 63.3%
growth (HT29 colon): -6.33% (active)
growth (SNB-75 CNS): 89.2%
growth (U251 CNS): 55.9%
growth (PC-3 prostate): 41.2%
growth (SK-MEL-5 melanoma): 17.8%
growth (UACC-62 melanoma): 39%
growth (SK-MEL-2 melanoma): 26.7%
growth (HL-60(TB) leukemia): -24.2% (active)

CC12OOC(C)(OO1)C2CCC(=O)OCCNc1ccnc2cc(Cl)ccc12 (stereo not given)
growth (NCI-H226 lung): 98%
growth (NCI-H322M lung): 96.6%
growth (HOP-62 NSCLC): 96.8%
growth (NCI-H460 lung): 45.2%
growth (NCI-H522 lung): -79.2% (active)
growth (A549/ATCC NSCLC): 9.38% (active)
growth (COLO 205 colon): -54.4% (active)
growth (DU-145 prostate): -53.9% (active)
growth (SF-268 CNS): 97%
growth (SF-295 CNS): 83%
growth (SF-539 CNS): 35.6%
growth (UACC-257 melanoma): 82.1%
growth (HT29 colon): -59.8% (active)
growth (SNB-75 CNS): 90.5%
growth (U251 CNS): 105%
growth (PC-3 prostate): 53.6%
growth (SK-MEL-5 melanoma): 36.5%
growth (UACC-62 melanoma): 88.1%
growth (SK-MEL-2 melanoma): 107%
growth (HL-60(TB) leukemia): -40.3% (active)

COCCOCCOCCOc1ccc(-n2cc(CCCN(CCNc3ccnc4cc(Cl)ccc34)C(=O)CCC(=O)O[C@@H]3O[C@@H]4OC5(C)CC[C@H]6[C@H](C)CC[C@@H]([C@H]3C)[C@@]46OO5)nn2)cc1
growth (NCI-H226 lung): 53.5%
growth (NCI-H322M lung): 69.2%
growth (HOP-62 NSCLC): 61.2%
growth (NCI-H460 lung): 52%
growth (NCI-H522 lung): 1.23% (active)
growth (A549/ATCC NSCLC): 46.1%
growth (COLO 205 colon): 11.8%
growth (DU-145 prostate): 62%
growth (SF-268 CNS): 56.9%
growth (SF-295 CNS): 40.5%
growth (SF-539 CNS): 47.4%
growth (UACC-257 melanoma): 13.1%
growth (HT29 colon): 20.6%
growth (SNB-75 CNS): 57.6%
growth (U251 CNS): 46%
growth (PC-3 prostate): 32.3%
growth (SK-MEL-5 melanoma): -16.4% (active)
growth (UACC-62 melanoma): 37%
growth (SK-MEL-2 melanoma): 47.9%
growth (HL-60(TB) leukemia): -27.5% (active)

O=C(NC([Se])=NC1CCCCC1)c1ccccc1
growth (NCI-H226 lung): 58.7%
growth (NCI-H322M lung): 4.78% (active)
growth (HOP-62 NSCLC): 15.3%
growth (NCI-H460 lung): 11.6%
growth (NCI-H522 lung): -30.9% (active)
growth (A549/ATCC NSCLC): 21.1%
growth (COLO 205 colon): 49.2%
growth (DU-145 prostate): 46.2%
growth (SF-268 CNS): 96.2%
growth (SF-295 CNS): 8.53% (active)
growth (SF-539 CNS): 14.3%
growth (UACC-257 melanoma): 30.8%
growth (HT29 colon): 29.7%
growth (SNB-75 CNS): 17.8%
growth (U251 CNS): 49.2%
growth (PC-3 prostate): 51.3%
growth (SK-MEL-5 melanoma): 18%
growth (UACC-62 melanoma): 9.12% (active)
growth (SK-MEL-2 melanoma): -2.88% (active)
growth (HL-60(TB) leukemia): 16%

O=C(/C=C/c1ccc(Cl)cc1Cl)c1nc2ccccc2n1Cc1ccc(Br)cc1
growth (NCI-H226 lung): 55.7%
growth (NCI-H322M lung): 84.4%
growth (HOP-62 NSCLC): 94.8%
growth (NCI-H460 lung): 78.1%
growth (NCI-H522 lung): 88.2%
growth (A549/ATCC NSCLC): 86.5%
growth (COLO 205 colon): 100%
growth (DU-145 prostate): 83.9%
growth (SF-268 CNS): 81%
growth (SF-295 CNS): 79.4%
growth (SF-539 CNS): 84%
growth (UACC-257 melanoma): 84.4%
growth (HT29 colon): 53.9%
growth (SNB-75 CNS): 50.4%
growth (U251 CNS): 45%
growth (PC-3 prostate): 67.1%
growth (SK-MEL-5 melanoma): 85%
growth (UACC-62 melanoma): 60.7%
growth (SK-MEL-2 melanoma): 97.2%
growth (HL-60(TB) leukemia): 60%

Source: PubChem BioAssay (NCI)
